The record followed here is PubChem BioAssay AID1259421 (Broad Institute, 2018).

Where “and” joins values, the source holds several entries; their conditions need not be identical. Equal entries are not always repeated. About 610 (9.5%) of roughly 6,400 compounds were called active. Rule as the data show it: active = activity change below about -70%; inconclusive = no clear call, values can overlap the other calls; inactive = above that. Shown is part of a subset that was picked to be rich in actives. Some structures have more than one record in an assay (separate samples or runs), and their calls can disagree.

The experiment is described as follows: Toxoplasma gondii ME49Luc growth in HeLa cells, luciferase, no IFN-y, primary screen (AID 1259421). The conditions noted are these: T. gondii ME49Luc in HeLa, 72 h, stronger effect = lower value, concentration not given here.
Regarding `CN(C)CCCO[C@H]1[C@@H](C(O)CO)OC2OC(C)(C)O[C@@H]21` (some centres undefined), the activity change, negative = inhibition was 4.68% (inactive).
The same measure for `CCCc1c(OCCCCc2nn[nH]n2)ccc(C(C)=O)c1O`: 3.01% (inactive); for `NC1CCN(c2cccc(Cl)n2)CC1`: 10.9% (inactive) and -8.3% (inactive).
On to `CCNC(=O)[C@@H]1CCCN1C(=O)[C@H](CCCN=C(N)N)NC(=O)[C@H](CC(C)C)NC(=O)[C@@H](COC(C)(C)C)NC(=O)[C@H](Cc1ccc(O)cc1)NC(=O)[C@H](CO)NC(=O)[C@H](Cc1c[nH]c2ccccc12)NC(=O)[C@H](Cc1cnc[nH]1)NC(=O)C1CCC(=O)N1` (some centres undefined), for which the activity change, negative = inhibition was 9.62% (inactive).
As for `COc1cc(N2CCC(N3CCN(C)CC3)CC2)ccc1Nc1ncnc(Nc2ccccc2S(=O)(=O)C(C)C)n1`, the figure is -35.3% (inactive); as for `Cc1cccc(Nc2nc(-c3ccncc3)cs2)c1`, 107% (inactive); as for `CCC(=O)OCC(=O)[C@@]1(OC(=O)CC)[C@H](C)CC2C3C([C@@H](O)C[C@@]21C)[C@@]1(C)C=CC(=O)C=C1C[C@H]3Cl` (some centres undefined), 2.29% (inactive).
For the compound `CN1C(=O)C[C@@H](C(=O)N[C@@H](Cc2cnc[nH]2)C(=O)N2CCC[C@H]2C(N)=O)NC1=O`, the activity change, negative = inhibition is -66.5% (inactive).
As for `CCCCCCOc1nsnc1C1=CCCN(C)C1`, the figure is -26.8% (inactive); as for `O=C(NC1CCN(CCCCC2(C(=O)NCC(F)(F)F)c3ccccc3-c3ccccc32)CC1)c1ccccc1-c1ccc(C(F)(F)F)cc1`, -89% (active); as for `CC(C)NC(=O)COc1cccc(-c2nc(Nc3ccc4[nH]ncc4c3)c3ccccc3n2)c1`, -49.1% (inactive).
For `CC(=O)N[C@@H](Cc1ccccc1)C(=O)O`, the activity change, negative = inhibition is 16.5% (inactive).
As for `O=C(Nc1cccnn1)N1CCC(=Cc2cccc(Oc3ccc(C(F)(F)F)cn3)c2)CC1`, the figure is -18.9% (inactive).
The same measure for `C/C=C/C(=O)N(CC)c1ccccc1C`: 14.6% (inactive) and 5.26% (inactive); for `CC(C)[C@H](CO)Nc1nc(Nc2cc(N)cc(Cl)c2)c2ncn(C(C)C)c2n1`: -82.6% (active); for `COC1=CC(=O)C(=O)C/C1=C\C=C\c1ccccc1`: -4.53% (inactive).
The same measure for `COc1ccc2oc(-c3ccccc3OC)cc(=O)c2c1`: 44.1% (inactive); for `CC(C)(C)c1ccc(-c2nc3ccccc3[nH]2)cc1`: -87.4% (active).
`CCc1c2c(nc3ccc(OC(=O)N4CCC(N5CCCCC5)CC4)cc13)-c1cc3c(c(=O)n1C2)COC(=O)[C@]3(O)CC`: the activity change, negative = inhibition is 8.52% (inactive).
The same measure for `Cc1nccn1CC1CCC2C(C1=O)c1ccccc1N2C` (centres undefined): 8.1% (inactive); for `O=C(c1ccc2nccnc2c1)N1CCCCC1`: 3.08% (inactive); for `C=CCN1CCN(c2nc3ccccc3nc2C#N)CC1`: -7.28% (inactive) and 5.54% (inactive).
As for `O=c1[nH]cnc2ccccc12`, the figure is 0.966% (inactive) and 1.04% (inactive); as for `CCC[C@H](NC(=O)[C@@H]1[C@H]2CCC[C@H]2CN1C(=O)[C@@H](NC(=O)[C@@H](NC(=O)c1cnccn1)C1CCCCC1)C(C)(C)C)C(=O)C(=O)NC1CC1`, -72.4% (active); as for `C[C@H]1CNCCCN1S(=O)(=O)c1cccc2cncc(F)c12`, -2.52% (inactive).
As to `Cc1cc(-c2cc(OC(=O)c3ccccc3)ccc2Cl)cc2nnc(Nc3ccc(OCCN4CCCC4)cc3)nc12`, the activity change, negative = inhibition was 7.81% (inactive).
The same measure for `C=CC(=O)Nc1cccc(Nc2nc(Nc3ccc(N4CCN(C(C)=O)CC4)cc3OC)ncc2C(F)(F)F)c1`: 15.7% (inactive); for `NC(=O)CCC1NC(=O)C(Cc2ccccc2)NC(=O)C(Cc2ccc(O)cc2)NC(=O)CCSSCC(C(=O)N2CCCC2C(=O)NC(CCCN=C(N)N)C(=O)NCC(N)=O)NC(=O)C(CC(N)=O)NC1=O` (centres undefined): 7.89% (inactive).
Take `O=C(O)CO.[NH2-].[NH2-].[Pt+2]`: the activity change, negative = inhibition was -0.913% (inactive).
The same measure for `N#C/C(=C\c1ccc(O)c(O)c1)C(=O)Nc1ccccc1`: 10% (inactive) and 2.22% (inactive); for `CN1c2ccccc2C(=O)N2CCc3c([nH]c4ccccc34)C21` (centres undefined): -71.6% (active); for `CC(C)C[C@H](N[C@@H](Cc1cncn1Cc1cc(Cl)cc(Cl)c1)C(=O)O)C(=O)O`: 6.67% (inactive).
Take `CCCC(=O)O`: the activity change, negative = inhibition was 16.3% (inactive) and 10.7% (inactive).
As for `COc1cc2c(cc1OC(C)C)[C@H](c1ccc(Cl)cc1)N(c1ccc(N(C)CC3CCC(N4CCN(C)C(=O)C4)CC3)cc1)C(=O)C2` (some centres undefined), the figure is -56.4% (inactive); as for `COc1cc([C@@H]2c3cc4c(cc3[C@H](O)[C@H]3COC(=O)[C@@H]23)OCO4)cc(OC)c1OC`, -71% (active); as for `CCc1cc(Cl)c(OC)c(C(=O)NCC2CCCN2CC)c1O` (centres undefined), 0.175% (inactive).
On to `O=C(O)CN1CCN(CC(=O)O)CCN([C@H](CO)C(O)CO)CCN(CC(=O)O)CC1.[Gd]` (some centres undefined), for which the activity change, negative = inhibition is 8% (inactive).
With `CC(C)[C@H](C(=O)Nc1ccc(C(=O)NO)cc1)c1ccccc1`, the activity change, negative = inhibition was -78.5% (active).
As for `COc1cc(/C=C/C(=O)O)cc(OC)c1O`, the activity change, negative = inhibition was -2.18% (inactive).
The same measure for `CC(C)C[C@H](NC(=O)[C@@H](COC(C)(C)C)NC(=O)[C@H](Cc1ccc(O)cc1)NC(=O)[C@H](CO)NC(=O)[C@H](Cc1c[nH]c2ccccc12)NC(=O)[C@H](Cc1cnc[nH]1)NC(=O)[C@@H]1CCC(=O)N1)C(=O)N[C@@H](CCCN=C(N)N)C(=O)N1CCC[C@H]1C(=O)NNC(N)=O`: 8.64% (inactive).
As for `O=C(O)C1CC(O)CN1` (centres undefined), the figure is -0.806% (inactive); as for `CC(C)(C)C(=O)OCOP(=O)(COCCn1cnc2c(N)ncnc21)OCOC(=O)C(C)(C)C`, -84.5% (active) and -86.9% (active); as for `CCCc1nc(C(C)(C)O)c(C(=O)OCc2oc(=O)oc2C)n1Cc1ccc(-c2ccccc2-c2nn[nH]n2)cc1`, 2.42% (inactive) and 2.73% (inactive).
With `CN(CCOc1ccc(NS(C)(=O)=O)cc1)CCc1ccc(NS(C)(=O)=O)cc1`, the activity change, negative = inhibition is -7.15% (inactive) and -5.58% (inactive).
Consider `N#C/C(=C/c1ccc(O)c(O)c1)C(N)=O`, for which the activity change, negative = inhibition was 7.91% (inactive).
Turning to `CO/N=C(\C(=O)N[C@@H]1C(=O)N2C(C(=O)OCOC(=O)C(C)(C)C)=C(C)CS[C@H]12)c1csc(N)n1`, the activity change, negative = inhibition is 21.8% (inactive).
As to `COCC1=C(C(=O)OC(C)OC(=O)OC(C)C)N2C(=O)[C@@H](NC(=O)/C(=N/OC)c3csc(N)n3)[C@H]2SC1` (some centres undefined), the activity change, negative = inhibition was -2.51% (inactive).
Turning to `Cc1cc(N2CCOCC2)ccc1Nc1nc(NC2CCCCC2)c2[nH]cnc2n1`, the activity change, negative = inhibition is -50.9% (inactive).
`Nc1ncnc2c1c(-c1cccc(OCc3ccccc3)c1)cn2C1CC(CN2CCCC2)C1` (centres undefined): the activity change, negative = inhibition was -69.4% (inactive).
As for `COc1cc2nccc(Oc3ccc(NC(=O)C4(C(=O)Nc5ccc(F)cc5)CC4)cc3)c2cc1OC`, the activity change, negative = inhibition is -93.3% (active).
The same measure for `CCc1nc(C)ccc1O`: -11.9% (inactive); for `O[n+]1ccccc1[S-].O[n+]1ccccc1[S-].[Zn+2]`: -66.7% (inactive); for `CCCCN(Cc1ccc(C(=O)NO)cc1)C(=O)Nc1ccccc1`: -84.4% (active).
With `CC(=O)O[C@]1(C(C)=O)CCC2C3C=C(Cl)C4=CC(=O)CC[C@]4(C)C3CC[C@@]21C` (some centres undefined), the activity change, negative = inhibition was 2.15% (inactive) and -3.18% (inactive).
As for `Clc1ccccc1C(c1ccccc1)(c1ccccc1)n1ccnc1`, the figure is -38.2% (inactive) and -91% (active); as for `O=c1[nH]c(=O)n([C@H]2CC(O)[C@@H](CO)O2)cc1C(F)(F)F` (some centres undefined), 7.06% (inactive).
The same measure for `O=C(O)CC(=O)C(=O)O`: 21.8% (inactive); for `O=C(c1ccc(CN2CCOCC2)cc1)N1CCN(C2CC2)CC1`: 10.6% (inactive).
The same measure for `CC(C)(C)[C@@]1(O)CCN2C[C@@H]3c4ccccc4CCc4cccc(c43)[C@H]2C1`: 13.9% (inactive); for `CCCCOc1c(C(=O)c2c(F)cc(C)cc2F)cnc2n[nH]cc12`: -88.2% (active); for `Cc1[nH]c(=O)c(C#N)cc1-c1ccc2nccn2c1`: 24.3% (inactive) and 0.856% (inactive).
As to `CCC1=C[C@@H]2CN(C1)Cc1c([nH]c3ccccc13)[C@@](C(=O)OC)(c1cc3c(cc1OC)N(C)[C@H]1[C@@](O)(C(=O)OC)[C@H](OC(C)=O)[C@]4(CC)C=CCN5CC[C@]31[C@@H]54)C2`, the activity change, negative = inhibition was -61.1% (inactive).
As for `COc1cc([C@@H]2c3cc4c(cc3[C@@H](O[C@@H]3O[C@@H]5CO[C@@H](c6cccs6)O[C@H]5[C@H](O)[C@H]3O)[C@H]3COC(=O)[C@H]23)OCO4)cc(OC)c1O`, the figure is -72.9% (active); as for `CO/N=C(/C(=O)N[C@@H]1C(=O)N2C(C(=O)O)=C(C[n+]3cccc4c3CCC4)CS[C@H]12)c1csc(N)n1`, 14.5% (inactive); as for `C=C1C(=O)O[C@@H]2[C@H]3O[C@]3(C)CC/C=C(\C)CC[C@@H]12`, 6.15% (inactive).
As for `O=C(OOC(=O)c1ccccc1)c1ccccc1`, the figure is 3.51% (inactive).
Regarding `N#Cc1ccc(NCCNCC(=O)N2CCC[C@H]2C#N)nc1`, the activity change, negative = inhibition was -0.604% (inactive).
As for `COc1ccc(-c2oc3cc(OC)c(OC)c(OC)c3c(=O)c2OC)cc1`, the figure is -3.53% (inactive); as for `CC/C=C\C/C=C\C/C=C\CCCCCCCC(=O)O`, 11.4% (inactive).
The same measure for `CCc1ccc(OCc2ccccc2C(=O)Nc2ccc3nc(C)cc(N)c3c2)cc1`: -82.4% (active); for `C#Cc1cccc(Nc2ncnc3cc(OCCOC)c(OCCOC)cc23)c1`: -1.64% (inactive) and -10.5% (inactive).
Turning to `C[C@H]1[C@H](C)CC[C@]2(C(=O)O)CC[C@]3(C)C(=CCC4[C@@]5(C)C[C@@H](O)[C@H](O)[C@@](C)(CO)C5CC[C@]43C)[C@H]12` (some centres undefined), the activity change, negative = inhibition is 14.3% (inactive).
The same measure for `CCC1(c2ncc[nH]2)Cc2ccccc2O1` (centres undefined): 15% (inactive) and -0.683% (inactive); for `COc1c2ccoc2nc2c(OC)c(OCC(O)C(C)(C)O)ccc12` (centres undefined): 7.33% (inactive).
Regarding `O=C(O)CCc1c[nH]c2ccccc12`, the activity change, negative = inhibition is 16.9% (inactive).
As for `N#Cc1ccncn1`, the figure is 17.2% (inactive); as for `CC[C@@H]1C(=O)N(C)c2cnc(Nc3ccc(C(=O)NC4CCC(N5CCN(CC6CC6)CC5)CC4)cc3OC)nc2N1C(C)C` (some centres undefined), -84.3% (active); as for `O=c1[nH]ccc2c(S(=O)(=O)N3CCCNCC3)cccc12`, 13.8% (inactive) and 2.48% (inactive).
The same measure for `NS(=O)(=O)c1cc2c(cc1Cl)NC(C(Cl)Cl)NS2(=O)=O` (centres undefined): 13.1% (inactive) and 33% (inactive); for `Cc1c(N(C)C)c(=O)n(-c2ccccc2)n1C`: 13% (inactive).
The same measure for `C=C1/C(=C\C=C2\CCC[C@]3(C)[C@@H]([C@H](C)CCCC(C)C)CC[C@@H]23)C[C@@H](O)C[C@@H]1O`: -54.9% (inactive).
As to `Cc1cc(/C=C/C#N)cc(C)c1Nc1ccnc(Nc2ccc(C#N)cc2)n1`, the activity change, negative = inhibition is 17.7% (inactive).
As for `COc1cc(OC)c(NC(=O)Nc2cc(C)on2)cc1Cl`, the figure is 4.07% (inactive) and 26.1% (inactive); as for `CCn1ccnc1CC1COc2ccccc2O1` (centres undefined), 16.5% (inactive) and 6.37% (inactive).
